# About 5,800 (2.1%) of roughly 270,000 compounds were called active. A call without a number means that no potency is given here. Another 16% or so got no clear call; they are omitted. The call rests on the fitted dose curve; in most records, active means well fitted inhibition curve with a large enough effect; inconclusive means small, poorly fitted or top-dose-only effect; inactive means flat fitted curve, though single readings scatter. For the sample, actives were picked, then their nearest neighbours and some compounds at random.
# Molecular target: Microtubule-associated protein tau (Homo sapiens) (UniProt P10636)
# Assay: qHTS for Inhibitors of Tau Fibril Formation, Thioflavin T Binding; further: nearly all actives have a fitted effect of over 55% in size
# Settings: recombinant tau K18 P301L (four-repeat tau fragment), heparin-induced fibrillization, ThT fluorescence; series mostly up to 57.4 µM
# Summary of the method: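 Aggregation was driven by heparin (20 uM final) acting on recombinant tau […] bearing P301L in 100 mM sodium acetate pH 7; fibrils were detected with Thioflavin T.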
# Potency means the concentration at half of the fitted maximal effect.
# Microtubule-associated protein tau (Homo sapiens), sequence (P10636 561-689 P618L limits assumed): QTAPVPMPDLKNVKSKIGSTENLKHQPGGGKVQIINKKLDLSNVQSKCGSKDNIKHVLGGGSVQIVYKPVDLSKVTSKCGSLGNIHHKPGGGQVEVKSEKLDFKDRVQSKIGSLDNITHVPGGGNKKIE
row,SMILES,Potency
1,CN(C)c1ccc(/C=C/C(=O)c2ccc(O)cc2)cc1[N+](=O)[O-],4.47 µM (active)
2,CSc1nc(-c2ccc(F)cc2)nc2c1Cc1c(CO)cnc(C)c1O2,inactive
3,CCc1ccc(CNC(=O)c2ccc(CS(=O)c3ccc(Br)cc3)o2)cc1 (stereo not drawn),inactive
4,Cc1ccc(/C=N/NC(=O)CSc2ccccn2)o1,inactive
5,CCCCC(C(=O)OCC(=O)c1ccc(OC)cc1)N1C(=O)c2ccccc2C1=O (stereo not drawn),inactive
6,COCCNC(=O)c1ccccc1NS(=O)(=O)c1ccc(C)c([N+](=O)[O-])c1,inactive
7,COc1ccc(SCc2cc(=O)c3ccc(C)c(C)c3[nH]2)cc1,inactive
8,COc1ccc(CCNc2nc(-c3ccc(Cl)cc3)cc(C(F)(F)F)n2)cc1OC,inactive
9,O=C(CCN1C(=O)c2ccccc2C1=O)Nc1cccc(F)c1,inactive
10,COc1cccc(CNCc2c(C(=O)O)n(Cc3ccc(C)cc3)c3cc(C)ccc23)c1OC,inactive
11,N#Cc1c2c(c(-c3ccccc3)[nH]c1=O)CCCC2,inactive
12,c1cnc(Nc2nc(-c3ccc4ccccc4c3)cs2)nc1,inactive
13,CCc1ccccc1NC(=O)Cn1c(=O)n(-c2cccc(C)c2)c(=O)c2c1c1cc(OC)ccc1n2C,inactive
14,CCOc1ccc(C(c2c(C)[nH][nH]c2=O)c2c(C)[nH][nH]c2=O)cc1OCC,inactive
15,CC(C)c1ccc(Nc2nnc(SCC(=O)c3nnc(-c4ccccc4)o3)s2)cc1,17.8 µM (active)
16,COC(=O)CCNc1ccc2c(c1)OCCO2,inactive
17,COC(=O)N/N=C/c1ccc(-c2ccc(Cl)c(Cl)c2)o1,inactive
18,Cc1ccc(CNC(=O)CCc2c(C)nn(-c3ccc(N4CCCC4)nn3)c2C)cc1,inactive
19,COc1ccc(OC)c(Nc2nc(-c3ccc(O)c(O)c3)cs2)c1,10 µM (active)
20,Cc1ccc(-c2cc(C(=O)N/N=C/C=C/c3ccco3)c3ccccc3n2)cc1C,inactive
21,CCOc1ccc(N=C2NC(=O)S/C2=C\c2ccc(O)cc2)cc1,3.55 µM (active)
22,CN1/C(=C\C(=O)c2cccnc2Cl)C(C)(C)c2ccccc21,inactive
23,COc1cc(C(=O)NCCS(=O)(=O)N2CCN(c3ccccc3)CC2)cc(OC)c1OC,inactive
24,Cc1ccc(NC(=O)CSc2nc3c(c(=O)[nH]2)CN(Cc2ccc4c(c2)OCO4)CC3)cc1C,inactive
25,CCCCOC(=O)/C(C#N)=C/c1ccc(-c2cccc(C(F)(F)F)c2)o1,inactive
26,Cc1ccc2c(c1)N(C(=O)CCC(=O)NCc1ccccc1F)CC(C)O2 (stereo not drawn),inactive
27,CCCCOc1ccc(CN2C(=O)C(=O)c3cc(Br)cc(C)c32)cc1OC,28.2 µM (active)
28,COc1ccc(C(=O)Cc2cnn(-c3ccccc3)c2)c(O)c1,inactive

# Reference: PubChem BioAssay AID1460 (National Center for Advancing Translational Sciences (NCATS), 2008)
